# Experimental data as given in PubChem BioAssay (Tox21).
# A number with no mark means an inactive call. Inconclusive results are not listed. A call without a number means that no potency is given here. The source made the active and inactive calls. Unless noted, the call rests on the fitted dose curve; in most records, active means well fitted curve in the direction sought with a large enough effect in the repeat runs; inconclusive means weak or mixed curves; inactive means no such curve, though single readings can be large; an effect the other way counts as inactive or inconclusive.
# How the values were obtained:
# [1] = qHTS assay to identify small molecule agonists of the hypoxia (HIF-1) signaling pathway (AID 1224846; active means well fitted activation curve with a large enough effect in the signal ratio in the repeat runs, not every such curve was filed as active; the % refers to the signal ratio)
# Summary of the method: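 Compounds added to ME-180 cells carrying hypoxia-response-element beta-lactamase reporter (0.5% dialyzed FBS, 5 h preplating), 17 h at 37C; agonist activity detected by CCF4-AM B/G FRET read-out.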
# [2] = qHTS assay to identify small molecule agonists of H2AX - cell viability counter screen (AID 1224847; calls by dose curve; further: nearly all actives have a fitted effect of over 30% in size; further: potency means the concentration at half of the fitted maximal effect)
# Summary of the method: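 After overnight plating of 1000 CHO-K1 cells per well, a 15-concentration compound series was applied for 3 hr at 37C. Luminescence from CellTiter-Glo, read following 30 min at room temperature, reflected cell viability.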
# [3] = qHTS assay to identify small molecule antagonists of the estrogen related receptor (ERR) signaling pathway from Tox21 library (AID 1224848); further: nearly all actives have a fitted effect of over 50% in size; further: potency means the concentration at half of the fitted maximal effect
# Summary of the method: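 Compounds dissolved in DMSO are pin-transferred onto ERR reporter cells (2,000 per well) that have settled for 6 h at 37 C. Plates then incubate 18 h at 37 C before ONE-Glo luciferase reagent and a luminescence read 30 min later.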
# [4] = qHTS assay to identify small molecule agonists of the estrogen related receptor (ERR) signaling pathway from Tox21 library (AID 1224849; calls by dose curve; further: nearly all actives have a fitted effect of over 15% in size); settings: ERR reporter cell line, ONE-Glo luciferase, 18 h; at 92.4 µM (top of the series) unless noted
# Summary of the method: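 Luminescent agonist read-out (One-Glo, 30-minute room-temperature incubation) following 18-hour compound treatment at 37 C of the ERR cell line, which had been plated 6 hours before dosing.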
# [5] = qHTS RealTime-Glo MT Cell Viability Assay in HepG2 cells - 24 hour (AID 1224867); further: nearly all actives have a fitted effect of over 50% in size; further: potency means the concentration at half of the fitted maximal effect
# Summary of the method: (§1)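 Cell number in HepG2 cultures estimated from NanoLuc luminescence generated by metabolic reduction of a prosubstrate by living cells. The homogeneous, nonlytic format allowed repeated reads at 0, 8, 16, 24, 32 and 40 h of compound exposure.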
# [6] = qHTS RealTime-Glo MT Cell Viability Assay in HEK293 cells - 32 hour (AID 1224868); further: nearly all actives have a fitted effect of over 50% in size; further: potency means the concentration at half of the fitted maximal effect
# Summary of the method: (§2)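 Homogeneous bioluminescent viability format in HEK293 cells (600 cells/well). Following 5 h at 37 C/5% CO2, 23 nL compound was pintooled; the signal was measured repeatedly during 40 h incubation.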
# [7] = A CellTox Green Cytotoxicity Assay to monitor cytotoxicity in HEK293 cells - 0 hour (AID 1224869); further: nearly all actives have a fitted effect of over 50% in size
# Summary of the method: (§3)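 Fluorescence from a DNA-binding dye excluded by viable cells was measured repeatedly in the same HEK293 wells (600 cells/well) during continuous compound exposure at 37 C. Each assay gives one read point: 0, 8, 16, 24, 32 or 40 h.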
# [8] = qHTS RealTime-Glo MT Cell Viability Assay in HepG2 cells - 40 hour (AID 1224870); further: nearly all actives have a fitted effect of over 50% in size; further: potency means the concentration at half of the fitted maximal effect
# Summary of the method: (§4)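 HepG2 cells (600/well) mixed with RealTime-Glo MT reagent, settled 5 h at 37 C/5% CO2 before compound addition. Nonlytic NanoLuc luminescence from viable-cell prosubstrate reduction read repeatedly during 40 h treatment at 37 C.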
# [9] = A CellTox Green Cytotoxicity Assay to monitor cytotoxicity in HEK293 cells - 40 hour (AID 1224871); further: nearly all actives have a fitted effect of over 45% in size; further: potency means the concentration at half of the fitted maximal effect
# Summary of the method: as §3
# [10] = qHTS RealTime-Glo MT Cell Viability Assay in HEK293 cells - 16 hour (AID 1224872); further: nearly all actives have a fitted effect of over 50% in size; further: potency means the concentration at half of the fitted maximal effect
# Summary of the method: as §2
# [11] = qHTS RealTime-Glo MT Cell Viability Assay in HEK293 cells - 40 hour (AID 1224874); settings: RealTime-Glo luminescence; max response: hits give low values; further: nearly all actives have a fitted effect of over 50% in size; further: potency means the concentration at half of the fitted maximal effect
# Summary of the method: (§5)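 Luminescence, which tracks viable cell number through reduction of the prosubstrate to a NanoLuc substrate, was read over continuous 37 C culture. Cells (600/well) were premixed with reagent and rested 5 h before 23 nL of compound in DMSO was pinned.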
# [12] = A CellTox Green Cytotoxicity Assay to monitor cytotoxicity in HEK293 cells - 24 hour (AID 1224875); further: nearly all actives have a fitted effect of over 45% in size; further: potency means the concentration at half of the fitted maximal effect
# Summary of the method: as §3
# [13] = A CellTox Green Cytotoxicity Assay to monitor cytotoxicity in HepG2 cells - 16 hour (AID 1224876); further: nearly all actives have a fitted effect of over 45% in size; further: potency means the concentration at half of the fitted maximal effect
# Summary of the method: (§6)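 Real-time cytotoxicity: fluorescence of a cell-impermeant cyanine dye binding DNA of dead HepG2 cells, measured repeatedly (0–40 h) during compound exposure at 37 C. Cells seeded 600/well with reagent, dosed after 5 h.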
# [14] = qHTS RealTime-Glo MT Cell Viability Assay in HepG2 cells - 32 hour (AID 1224877); further: nearly all actives have a fitted effect of over 55% in size; further: potency means the concentration at half of the fitted maximal effect
# Summary of the method: as §1
# [15] = A CellTox Green Cytotoxicity Assay to monitor cytotoxicity in HepG2 cells - 24 hour (AID 1224878); further: nearly all actives have a fitted effect of over 45% in size; further: potency means the concentration at half of the fitted maximal effect
# Summary of the method: as §6
# [16] = A CellTox Green Cytotoxicity Assay to monitor cytotoxicity in HepG2 cells - 40 hour (AID 1224879); further: nearly all actives have a fitted effect of over 40% in size; further: potency means the concentration at half of the fitted maximal effect
# Summary of the method: as §6
# [17] = qHTS RealTime-Glo MT Cell Viability Assay in HEK293 cells - 0 hour (AID 1224880); further: nearly all actives have a fitted effect of over 45% in size; further: potency means the concentration at half of the fitted maximal effect
# Summary of the method: as §5
# [18] = A CellTox Green Cytotoxicity Assay to monitor cytotoxicity in HEK293 cells - 32 hour (AID 1224881); further: nearly all actives have a fitted effect of over 40% in size; further: potency means the concentration at half of the fitted maximal effect
# Summary of the method: as §3
# [19] = A CellTox Green Cytotoxicity Assay to monitor cytotoxicity in HepG2 cells - 0 hour (AID 1224882); further: nearly all actives have a fitted effect of over 35% in size
# Summary of the method: as §6
# [20] = qHTS RealTime-Glo MT Cell Viability Assay in HepG2 cells - 8 hour (AID 1224873); further: nearly all actives have a fitted effect of over 55% in size
# Summary of the method: as §4
compound,measurement,setting,value
O=C1NCCN1CCN1CCC(c2cn(-c3ccc(F)cc3)c3ccc(Cl)cc23)CC1,outcome,[1],inactive
same,Potency,[2],49.2 µM (active)
same,Potency,[3],13.3 µM (active)
same,"activity change, positive = activation",[4],-56.2% [at 42.5 µM]
same,Potency,[5],23.9 µM (active)
same,Potency,[6],21.3 µM (active)
same,Potency,[7],inactive
same,Potency,[8],26.8 µM (active)
same,Potency,[9],23.9 µM (active)
same,Potency,[10],23.9 µM (active)
same,Potency,[11],12 µM (active)
same,Potency,[12],23.9 µM (active)
same,Potency,[13],26.8 µM (active)
same,Potency,[14],26.8 µM (active)
same,Potency,[15],26.8 µM (active)
same,Potency,[16],26.8 µM (active)
same,Potency,[17],inactive
same,Potency,[18],23.9 µM (active)
same,Potency,[19],inactive
CC1=CP(=O)(c2ccccc2)CC1 (stereo not drawn),outcome,[1],inactive
same,Potency,[2],inactive
same,Potency,[3],inactive
same,"activity change, positive = activation",[4],-5.03%
same,Potency,[5],inactive
same,Potency,[6],inactive
same,Potency,[7],inactive
same,Potency,[8],inactive
same,Potency,[9],inactive
same,Potency,[10],inactive
same,Potency,[20],inactive
same,max response,[11],9.74%
same,Potency,[12],inactive
same,Potency,[13],inactive
same,Potency,[14],inactive
same,Potency,[15],inactive
same,Potency,[17],inactive
same,Potency,[18],inactive
same,Potency,[19],inactive
CCNc1nc(NC(C)CC)nc(OC)n1 (stereo not drawn),outcome,[1],inactive
same,Potency,[2],inactive
same,Potency,[3],inactive
same,"activity change, positive = activation",[4],10.4%
same,Potency,[5],inactive
same,Potency,[6],inactive
same,Potency,[7],inactive
same,Potency,[8],inactive
same,Potency,[9],inactive
same,Potency,[10],inactive
same,Potency,[20],inactive
same,max response,[11],-18.1%
same,Potency,[12],inactive
same,Potency,[13],inactive
same,Potency,[15],inactive
same,Potency,[16],inactive
same,Potency,[17],inactive
same,Potency,[19],inactive
O=c1cccc[nH]1,outcome,[1],inactive
same,Potency,[2],inactive
same,Potency,[3],inactive
same,"activity change, positive = activation",[4],0.143%
same,Potency,[5],inactive
same,Potency,[6],inactive
same,Potency,[7],inactive
same,Potency,[8],inactive
same,Potency,[9],inactive
same,Potency,[10],inactive
same,Potency,[20],inactive
same,max response,[11],12.2%
same,Potency,[12],inactive
same,Potency,[13],inactive
same,Potency,[14],inactive
same,Potency,[15],inactive
same,Potency,[16],inactive
same,Potency,[17],inactive
same,Potency,[18],inactive
same,Potency,[19],inactive
CC1=CCC(=O)O1,outcome,[1],inactive
same,Potency,[2],inactive
same,Potency,[3],inactive
same,"activity change, positive = activation",[4],8.22%
same,Potency,[5],inactive
same,Potency,[6],inactive
same,Potency,[7],inactive
same,Potency,[8],inactive
same,Potency,[9],inactive
same,Potency,[10],inactive
same,Potency,[20],inactive
same,max response,[11],8.04%
same,Potency,[12],inactive
same,Potency,[13],inactive
same,Potency,[14],inactive
same,Potency,[15],inactive
same,Potency,[16],inactive
same,Potency,[17],inactive
same,Potency,[18],inactive
same,Potency,[19],inactive
OCCCCl,outcome,[1],inactive
same,Potency,[2],inactive
same,Potency,[3],inactive
same,"activity change, positive = activation",[4],-6.99%
same,Potency,[5],inactive
same,Potency,[6],inactive
same,Potency,[7],inactive
same,Potency,[8],inactive
same,Potency,[9],inactive
same,Potency,[10],inactive
same,Potency,[20],inactive
same,max response,[11],8.9%
same,Potency,[12],inactive
same,Potency,[13],inactive
same,Potency,[15],inactive
same,Potency,[16],inactive
same,Potency,[17],inactive
same,Potency,[19],inactive
CC(C)=CCCC(C)O (stereo not drawn),outcome,[1],inactive
same,Potency,[2],inactive
same,Potency,[3],inactive
same,"activity change, positive = activation",[4],0.538%
same,Potency,[5],inactive
same,Potency,[6],inactive
same,Potency,[7],inactive
same,Potency,[8],inactive
same,Potency,[9],inactive
same,Potency,[10],inactive
same,max response,[11],0.513%
same,Potency,[12],inactive
same,Potency,[13],inactive
same,Potency,[14],inactive
same,Potency,[15],inactive
same,Potency,[16],inactive
same,Potency,[17],inactive
same,Potency,[18],inactive
same,Potency,[19],inactive
CCOC(/C=C(\C)CCC=C(C)C)OCC,outcome,[1],inactive
same,Potency,[2],inactive
same,Potency,[3],inactive
same,"activity change, positive = activation",[4],4.73%
same,Potency,[5],inactive
same,Potency,[6],inactive
same,Potency,[7],inactive
same,Potency,[8],inactive
same,Potency,[9],inactive
same,Potency,[10],inactive
same,Potency,[20],inactive
same,max response,[11],9.38%
same,Potency,[12],inactive
same,Potency,[13],inactive
same,Potency,[14],inactive
same,Potency,[15],inactive
same,Potency,[16],inactive
same,Potency,[17],inactive
same,Potency,[18],inactive
same,Potency,[19],inactive
Cc1ccc(O)cn1,outcome,[1],inactive
same,Potency,[2],inactive
same,Potency,[3],inactive
same,"activity change, positive = activation",[4],9.23%
same,Potency,[5],inactive
same,Potency,[6],inactive
same,Potency,[7],inactive
same,Potency,[8],inactive
same,Potency,[9],inactive
same,Potency,[10],inactive
same,Potency,[20],inactive
same,max response,[11],-9.02%
same,Potency,[12],inactive
same,Potency,[13],inactive
same,Potency,[14],inactive
same,Potency,[15],inactive
same,Potency,[16],inactive
same,Potency,[17],inactive
same,Potency,[18],inactive
same,Potency,[19],inactive
Cc1ccc(CCn2c3c(c4cc(Cl)ccc42)CN(C)CC3)cn1,outcome,[1],inactive
same,Potency,[2],inactive
same,Potency,[3],inactive
same,"activity change, positive = activation",[4],48.3% [at 42.5 µM] (active)
same,Potency,[5],inactive
same,Potency,[6],19 µM (active)
same,Potency,[7],inactive
same,Potency,[8],inactive
same,Potency,[9],inactive
same,Potency,[20],inactive
same,Potency,[11],21.3 µM (active)
same,Potency,[12],inactive
same,Potency,[13],inactive
same,Potency,[14],inactive
same,Potency,[17],16.9 µM (active)
same,Potency,[18],inactive
same,Potency,[19],inactive
CCCCCCCOC(=O)c1ccccc1C(=O)OCCCCCCC,outcome,[1],inactive
same,Potency,[2],inactive
same,Potency,[3],inactive
same,"activity change, positive = activation",[4],1.61%
same,Potency,[5],inactive
same,Potency,[6],inactive
same,Potency,[7],inactive
same,Potency,[8],inactive
same,Potency,[9],inactive
same,Potency,[10],inactive
same,Potency,[20],inactive
same,max response,[11],-16.7%
same,Potency,[12],inactive
same,Potency,[13],inactive
same,Potency,[14],inactive
same,Potency,[15],inactive
same,Potency,[16],inactive
same,Potency,[17],inactive
same,Potency,[18],inactive
same,Potency,[19],inactive
CCc1cccc(CC)c1NC(=O)C(=O)O,outcome,[1],inactive
same,Potency,[2],inactive
same,Potency,[3],inactive
same,"activity change, positive = activation",[4],-1.7%
same,Potency,[5],inactive
same,Potency,[6],inactive
same,Potency,[7],inactive
same,Potency,[8],inactive
same,Potency,[9],inactive
same,Potency,[10],inactive
same,Potency,[20],inactive
same,max response,[11],9.15%
same,Potency,[12],inactive
same,Potency,[14],inactive
same,Potency,[15],inactive
same,Potency,[16],inactive
same,Potency,[17],inactive
same,Potency,[18],inactive
same,Potency,[19],inactive
CO[Si](CCCNCCNCCN)(OC)OC,outcome,[1],inactive
same,Potency,[2],inactive
same,Potency,[3],inactive
same,"activity change, positive = activation",[4],2.38%
same,Potency,[5],inactive
same,Potency,[6],inactive
same,Potency,[7],inactive
same,Potency,[9],inactive
same,Potency,[10],inactive
same,Potency,[20],inactive
same,max response,[11],4.89%
same,Potency,[12],inactive
same,Potency,[13],inactive
same,Potency,[14],inactive
same,Potency,[15],inactive
same,Potency,[16],inactive
same,Potency,[17],inactive
same,Potency,[18],inactive
same,Potency,[19],inactive
